This note sets out measurements from PubChem BioAssay (EPA / NIEHS).

Calls of active or inactive are those of the source. Rule for the calls: active = hit-call score of the fitted dose curve at least 0.9, where 1 is the maximum; inactive = score below 0.9.

This assay is described as follows: APR_HepG2_MitoMass_24hr: Apredica 24-hour HepG2 Assay for Mitochondrial Mass (AID 2282912). The conditions noted are these: high-content imaging, actives raise or lower the signal. As to the method:
APR_HepG2_24hr is a cell-based, multiplexed-readout assay that uses HepG2, a human liver cell line, with measurements taken at 24 hours after chemical dosing in a 384-well plate.APR_HepG2_MitoMass_24hr is one of 10 assay component(s) measured or calculated from the APR_HepG2_24hr assay. It is designed to make measurements of cell phenotype, a form of morphology reporter, as detected with fluorescence intensity signals by HCS Fluorescent Imaging technology.Data from the assay component APR_HepG2_MitoMass_24hr was analyzed into 1 assay endpoint. This assay endpoint, APR_HepG2_MitoMass_24hr, was analyzed with bidirectional fitting relative to DMSO as the negative control and baseline of activity. Using a type of morphology reporter, gain or loss-of-signal activity can be used to understand changes in the signaling. Furthermore, this assay endpoint can be referred to as a primary readout, because this assay has produced multiple assay endpoints where this one serves a signaling function. To generalize the intended target to other relatable targets, this assay endpoint is annotated to the cell morphology intended target family, where the subfamily is organelle conformation.
Cells were treated with dimethyl sulfoxide (DMSO) as a solvent control at a final concentration of 0.5% v/v or with compounds in DMSO with a resulting final DMSO concentration of 0.5% v/v. Compound treatment was done at concentrations of 0.39, 0.78, 1.56, 3.12, 6.24, 12.5, 25, 50, 100, and 200 uM in duplicate on each plate. Cells were treated with compounds for 1, 24, or 72 hr. Carbonyl […] m-chloro-phenylhydrazone (CCCP) and taxol were used as positive controls for mitochondrial function and cytoskeletal stability, respectively; DMSO served as the negative control for this experiment. Cells were fixed by the direct addition of 50 uL formaldehyde in Hank's Balanced Salt Solution (HBSS) to a final concentration of 3.7%. After incubation in the fixation medium for 30 min at room temperature (293-298 K), cells were rinsed twice with HBSS and treated with cell permeabilization buffer (16 uL of 0.5% Triton X-100) for 10 min at room temperature (293-298 K) before labeling. For mitochondrial membrane potential and mitochondrial measurements, pre-fixed cells were incubated with 50 uL of MitoTracker Red CMXRos (Invitrogen) at a concentration of 250 nM for 30 min before fixation. In the remaining cases, post-fixed cells were labeled by incubation with a multiplexed mixture of primary antibodies in HBSS for 60 min at room temperature (293-298 K) to detect immunoreactivity of c-Jun (1:500), phospho-histone H3 (1:100), phospho-histone H2A.x (1:200), p53 (1:400), alpha-tubulin (1:200) and Hoechst 33342 (2 ug/mL). Cells were labeled for multiplexed imaging on two separate plates: a) Hoechst 33342, MitoTracker Red, phospho-histone H3, and alpha-tubulin, and b) Hoechst 33342, phospho-histone H2A.x, and c-Jun. A final rinse with HBSS (50 uL) was performed before analysis. The primary and secondary antibodies for the proteins were phospho-histone H3 (rabbit anti-phospho-histone H3 and FITC-donkey anti-rabbit IgG), phospho-histone H2A.x (mouse anti-phospho-histone H2A.x and FITC-donkey anti-mouse IgG), c-Jun (rabbit anti-phospho-c-Jun and Cy3-donkey anti-rabbit IgG), p53 (sheep anti-p53 and Cy5-donkey anti-sheep IgG), alpha-tubulin (mouse anti-alpha-tubulin and Cy5-donkey anti-mouse IgG). These antibodies are available as the CellCiphr HepG2 assay kit (Millipore).Digital images of each well were captured using a Cellomics ArrayScan VTI (Thermo Scientific Cellomics) (0.8 NA objective, 0.63x optical coupler, and XF-93 filter set) at 20x magnification. The images were acquired using the autofocus feature of the ArrayScan instrument, which entails the following steps. First, the camera focuses on channel 1 (Hoechst 33342), where nuclei are identified. Second, a Z offset of 1 um is used for capturing mitochondria (MitoTracker Red). […]
By AC50 is commonly meant the midpoint of the concentration-response curve, whichever way the signal moves. Consider `O=C(CCCN1CCC(O)(c2ccc(Cl)cc2)CC1)c1ccc(F)cc1`, for which the AC50 is 46 µM (active).
As to `O=C(c1ccccc1)c1ccccc1`, the molecule was called inactive.
The same measure, in the same setting: the same measure for `CCCCCCCCCCCCCCC`: “inactive”; for `CCCCC(CC)C(=O)O` (stereo not given): “inactive”.
Turning to `Cc1[nH]nc2c1N=C(c1ccccc1Cl)c1cc([N+](=O)[O-])ccc1N2`, the AC50 was 1.09 µM (active).
Consider `CN(C)CCOC(c1ccccc1)c1ccccc1`, for which the molecule was called inactive.
Still for that read-out and setting: for `O=C1NS(=O)(=O)c2ccccc21` the value was “inactive”; for `CCCCCCCCCCCCOS(=O)(=O)O`, “inactive”; for `CS(=O)(=O)c1ccc([C@@H](CC2CCCC2)C(=O)Nc2cnccn2)cc1Cl`, “inactive”.
For the molecule `CCCCC=O`, the call was inactive.
In the case of `OCC(CO)(CBr)CBr`, the result was inactive.
With `N=C(N)c1ccc(OCCCCCOc2ccc(C(=N)N)cc2)cc1`, the AC50 was 30 µM (active).
The same measure, in the same setting: for `CCCCc1oc2ccccc2c1C(=O)c1cc(I)c(OCCN(CC)CC)c(I)c1` the value was 20.7 µM (active).
Turning to `CN(Cc1cnc2nc(N)nc(N)c2n1)c1ccc(C(=O)N[C@@H](CCC(=O)O)C(=O)O)cc1`, the call was inactive.
The same measure, in the same setting: the same measure for `CC(=O)Nc1ccc(O)cc1`: “inactive”.
